Assay results: PubChem BioAssay (NCATS)
Results filed as inconclusive are left out. Calls of active or inactive are those of the source. Calls follow the shape of the dose curve; as a rule, active = well fitted curve in the direction sought with a large enough effect; inconclusive = small, poorly fitted or top-dose-only effect, or another doubt; inactive = no such curve, though single readings can be large; an effect the other way counts as inactive or inconclusive.

Test system: Zika virus NS2B-NS3 protease (linked construct)
Test: Primary screen NINDS Rhodamine qHTS for Zika virus inhibitors (AID 1347160); also: nearly all actives have a fitted effect of over 55% in size; also: potency is read from the fitted curve at half-maximal effect; as to activity change, negative = inhibition: % is scaled to controls: 0 for no effect and ±100 for the full control effect
Settings: purified NS2B-NS3 protease, Rhodamine110 substrate fluorescence; series mostly up to 57.1 µM; activity change, negative = inhibition: at the top concentration
Summary of the method: (§1)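 Enzyme (25 nM, linked NS2B-NS3) was preincubated 15 min with compound in 10 mM Tris-HCl pH 8.0, 0.01% Tween 20. Rhodamine110 substrate (1.5 microM) was then added and fluorescence read at start and after 15 min.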

| SMILES | Potency | activity change, negative = inhibition | outcome |
| --- | --- | --- | --- |
| CCCCCOc1cc2c(cc1-c1cc(/C=C/C(=O)O)ccc1O)C(C)(C)CCC2(C)C | 3.16 µM (active) | – | – |
| CC(C)(C)c1cc(C(C)(C)C)c2c(c1)C(O)(C(F)(F)F)C(=O)O2 (stereo unspecified) | 12.6 µM (active) | – | – |
| COC(=O)[C@@]12C(=O)C(C)C(=O)[C@]1(C)C(C)=C[C@H]1[C@]3(C=O)CC[C@H](OC(C)=O)C(C)(C)[C@H]3CC[C@@]12C (stereo partly specified) | – | 3.58% [at 33.1 µM] (inactive) | – |
| Cc1c(Cl)cccc1S(=O)(=O)Nc1nc(CC(=O)N2CCN(C)CC2)cs1 | – | 28.9% (inactive) | – |
| C=C(CO)C(=O)O[C@H]1C/C(C)=C/CC/C(CO)=C/[C@H]2OC(=O)C(=C)[C@H]12 | – | 7.96% [at 33.1 µM] (inactive) | – |
| C/C=C(\C)C(=O)OC1C(C)OC(OC2C(C)OC(OC3CCC4(C)C(=CCC5C4CCC4(C)C(C(C)OC6OC(COC7OC(CO)C(O)C(O)C7O)C(O)C(O)C6O)CCC54O)C3)CC2OC)C(O)C1OC (stereo unspecified) | – | -8.17% [at 15.1 µM] (inactive) | – |
| CC(C)[C@@H](CN1CC[C@@](C)(c2cccc(O)c2)[C@@H](C)C1)NC(=O)[C@H]1Cc2ccc(O)cc2CN1 | – | – | inactive |
| COc1c(C(C)C)cc2c(c1O)[C@@]1(C(=O)O)CCCC(C)(C)C1CC2 (stereo partly specified) | – | -14.4% [at 33.1 µM] (inactive) | – |
| CCN1CC2(COC)C3[C@@H](OC)C4C1C3(C1C[C@]3(O)[C@H](OC(=O)c5ccccc5)C1[C@]4(OC(C)=O)[C@@H](O)[C@@H]3OC)[C@H](OC)C[C@H]2O (stereo partly specified) | – | 1.1% (inactive) | – |
| CCc1[nH]c2ccc(OC)cc2c1CCN(C)C | – | 107% (inactive) | – |
| CCN1C[C@]2(OC(=O)c3ccccc3NC(C)=O)CC[C@H](OC)[C@@]34[C@@H]2C[C@@H]([C@@H]13)[C@@]1(O)C[C@H](OC)[C@H]2C[C@@H]4[C@]1(O)[C@H]2OC | – | – | inactive |
| CC(CCc1ccc(O)cc1)O[C@@H]1O[C@H](CO[C@H]2OC[C@](O)(CO)[C@H]2O)[C@@H](O)[C@H](O)[C@H]1O (stereo partly specified) | – | 2.72% [at 33.1 µM] (inactive) | – |
| Cn1ncnc1COc1nn2c(-c3c(F)cccc3F)nnc2cc1C1CCC1 | – | 15.2% (inactive) | – |
| C=CC(C)(O)CC/C=C(\C)C(=O)O[C@H]1[C@H](O)[C@@H](CO)O[C@@H](OC(=O)[C@]23CCC(C)(C)CC2C2=CCC4[C@@]5(C)CC[C@H](O[C@@H]6O[C@H](CO[C@@H]7OC[C@H](O)[C@H](O)[C@H]7O[C@@H]7OC[C@@H](O)[C@H](O)[C@H]7O)[C@@H](O)[C@H](O)[C@H]6O)C(C)(C)C5CC[C@@]4(C)[C@]2(C)CC3)[C@@H]1OC1OC(C)C(O[C@@H]2OC[C@@H](O)[C@H](O[C@@H]3OC[C@@H](O)[C@H](O)[C@H]3O)[C@H]2O)C(O)C1O (stereo partly specified) | – | 33.2% [at 10.7 µM] (inactive) | – |
| C[C@H]1O[C@@H](O[C@H]2C[C@@H](O)[C@]3(CO)C4C(CC[C@]3(O)C2)[C@@]2(O)CC[C@H](C3=CC(=O)OC3)[C@@]2(C)C[C@H]4O)[C@@H](O)[C@@H](O)[C@H]1O (stereo partly specified) | – | 15% [at 15.1 µM] (inactive) | – |
| CN1CCC[C@@H]1Cc1c[nH]c2ccc(Nc3ncccc3[N+](=O)[O-])cc12 | – | – | inactive |
| CC(N)Cc1c[nH]c2ccccc12 (stereo unspecified) | – | 33.7% (inactive) | – |
| N#C[C@@H](O[C@@H]1O[C@H](CO[C@@H]2O[C@H](CO)[C@@H](O)[C@H](O)[C@H]2O)[C@@H](O)[C@H](O)[C@H]1O)c1ccccc1 | – | – | inactive [at 33.1 µM] |
| CCCCCCn1c(=O)c(C(=O)Nc2ccc(C(=O)OCCC)cc2)c(O)c2ccccc21 | – | – | inactive [at 10.7 µM] |
| CN1CCCC1CCOC(c1cc2nccc(C(=O)O)c2[nH]1)c1ccccc1Cl (stereo unspecified) | – | -2.03% (inactive) | – |
| COC(=O)C1(C)CCC(O)C2(C)c3c(O)cc(C(C)C)cc3C(O)C(OC(C)=O)C12 (stereo unspecified) | – | 25.4% [at 33.1 µM] (inactive) | – |

Test system: not listed separately
Test: Confirmatory screen NINDS Rhodamine qHTS for Zika virus inhibitors (AID 1347161); also: nearly all actives have a fitted effect of over 60% in size; also: potency is read from the fitted curve at half-maximal effect;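 as to activity change, negative = inhibition: purified Zika NS2B-NS3 protease with linked NS2B cofactor domain and Rhodamine110 peptide substrate; plate controls were no-inhibitor control for no effect and no-enzyme control for full effect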
Settings: purified enzyme assay, Rhodamine110 substrate fluorescence, 15 min; series mostly up to 38.1 µM; activity change, negative = inhibition: at the top concentration
Summary of the method: as §1

| SMILES | Potency | activity change, negative = inhibition |
| --- | --- | --- |
| CCCCCOc1cc2c(cc1-c1cc(/C=C/C(=O)O)ccc1O)C(C)(C)CCC2(C)C | 2.21 µM (active) | – |
| COC(=O)C1(C)CCC(O)C2(C)c3cc(O)c(C(C)C)cc3C(O)C(OC(C)=O)C12 (stereo unspecified) | 27.1 µM (active) | – |
| COc1c(C(C)C)cc2c(c1O)[C@@]1(C(=O)O)CCCC(C)(C)C1CC2 (stereo partly specified) | 9.67 µM (active) | – |
| CCN1CC2(COC)C3[C@@H](OC)C4C1C3(C1C[C@]3(O)[C@H](OC(=O)c5ccccc5)C1[C@]4(OC(C)=O)[C@@H](O)[C@@H]3OC)[C@H](OC)C[C@H]2O (stereo partly specified) | – | 14.9% [at 114 µM] (inactive) |

Molecular target: Lysine-specific demethylase 5B (Homo sapiens) (UniProt Q9UGL1)
Sequence (Q9UGL1 whole entry, looked up): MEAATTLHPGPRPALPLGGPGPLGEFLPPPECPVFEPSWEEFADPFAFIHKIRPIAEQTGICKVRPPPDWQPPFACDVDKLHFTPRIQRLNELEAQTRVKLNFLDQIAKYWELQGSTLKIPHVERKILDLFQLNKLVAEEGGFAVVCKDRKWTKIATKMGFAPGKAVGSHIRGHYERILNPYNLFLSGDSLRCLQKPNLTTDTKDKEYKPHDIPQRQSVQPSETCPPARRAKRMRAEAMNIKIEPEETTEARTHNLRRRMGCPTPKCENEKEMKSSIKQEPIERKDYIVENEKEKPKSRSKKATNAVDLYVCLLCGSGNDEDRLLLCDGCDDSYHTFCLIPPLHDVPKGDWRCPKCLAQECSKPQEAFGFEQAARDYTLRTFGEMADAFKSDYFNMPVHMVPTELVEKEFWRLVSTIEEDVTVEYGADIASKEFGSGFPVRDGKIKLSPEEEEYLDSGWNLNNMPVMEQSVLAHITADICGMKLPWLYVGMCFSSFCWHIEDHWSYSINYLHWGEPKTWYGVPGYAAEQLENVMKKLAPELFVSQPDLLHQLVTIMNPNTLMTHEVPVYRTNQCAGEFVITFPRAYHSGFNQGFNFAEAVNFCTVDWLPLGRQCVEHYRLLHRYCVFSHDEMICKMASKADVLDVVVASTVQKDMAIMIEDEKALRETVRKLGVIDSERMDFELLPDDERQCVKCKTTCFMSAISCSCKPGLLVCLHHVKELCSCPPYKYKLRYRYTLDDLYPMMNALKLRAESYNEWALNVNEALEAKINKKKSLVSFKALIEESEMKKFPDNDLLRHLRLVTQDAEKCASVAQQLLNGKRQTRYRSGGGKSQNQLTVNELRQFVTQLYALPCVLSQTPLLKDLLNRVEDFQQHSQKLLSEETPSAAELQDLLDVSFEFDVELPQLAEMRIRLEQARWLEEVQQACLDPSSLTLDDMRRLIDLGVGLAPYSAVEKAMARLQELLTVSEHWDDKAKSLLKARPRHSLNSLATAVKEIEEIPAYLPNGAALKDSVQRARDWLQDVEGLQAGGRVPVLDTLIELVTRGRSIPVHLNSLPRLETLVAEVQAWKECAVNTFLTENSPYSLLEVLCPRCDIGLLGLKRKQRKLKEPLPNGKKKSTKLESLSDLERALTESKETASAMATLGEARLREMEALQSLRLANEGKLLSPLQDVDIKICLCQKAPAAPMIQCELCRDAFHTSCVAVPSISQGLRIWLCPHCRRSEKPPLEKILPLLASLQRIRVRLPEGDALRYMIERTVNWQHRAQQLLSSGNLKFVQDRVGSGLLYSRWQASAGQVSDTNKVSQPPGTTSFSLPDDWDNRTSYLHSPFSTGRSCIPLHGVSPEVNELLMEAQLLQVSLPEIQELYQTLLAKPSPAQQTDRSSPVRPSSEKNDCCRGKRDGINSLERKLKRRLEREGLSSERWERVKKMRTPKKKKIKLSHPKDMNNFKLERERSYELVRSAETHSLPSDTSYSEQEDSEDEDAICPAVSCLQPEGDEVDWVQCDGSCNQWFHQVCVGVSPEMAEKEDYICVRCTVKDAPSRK
Test: Optimization screen for KDM5B Histone Demethylases FDH coupled qHTS against the LOPAC library (AID 1347166); also: 0% is about no effect
Settings: KDM5B demethylation, FDH-coupled NADH fluorescence (FDH is formaldehyde dehydrogenase); series mostly up to 57.5 µM; activity, negative = inhibition: at the top concentration
Summary of the method: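 KDM5BDeltaAP (200nM final) in 50mM HEPES pH 7.5, 0.01% Tween-20 was preincubated with compound for 10 min at room temperature. A substrate mix of 12.5uM H3K4Me3, 25uM a-ketoglutarate, ascorbate, Fe2+, NAD+ and formaldehyde dehydrogenase was then added. NADH fluorescence (340/450 nm) was read initially and after 30 min.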

| SMILES | activity, negative = inhibition |
| --- | --- |
| CO[C@H]1CC=C2CCN3CCC4=C(CC(=O)OC4)[C@]23C1 | -9% (inactive) |
| NC(C(=O)O)c1cc(=O)[nH]o1 (stereo unspecified) | -5.76% (inactive) |
| CC(C)(C)c1cc(C=C(C#N)C#N)cc(C(C)(C)C)c1O | -23% (inactive) |
| C[N+]1(C)CCN(c2ccccc2)CC1 | -12.5% (inactive) |
| CN1C2CCC1CC(OC(c1ccccc1)c1ccccc1N)C2 (stereo unspecified) | -3.43% (inactive) |
| NCC(CP(=O)(O)O)c1ccc(Cl)cc1 (stereo unspecified) | -5.4% (inactive) |
| CCCN(CCC)[C@@H]1CCc2cccc(O)c2C1 | -4.29% (inactive) |
| CC(C)[C@@]1(NC(=O)[C@@H]2C[C@@H]3c4cccc5[nH]cc(c45)C[C@H]3N(C)C2)O[C@@]2(O)[C@@H]3CCCN3C(=O)[C@H](Cc3ccccc3)N2C1=O | 6.95% (inactive) |
| CN1CCC(c2c[nH]c3ccc(O)cc23)CC1 | -5.71% (inactive) |
| CP(=O)(O)C1=CCNCC1 | -7.18% (inactive) |
| C[N+](C)(C)CC#CCOC(=O)Nc1cccc(Cl)c1 | -8.72% (inactive) |
